# Assays:
# Assay in all cases: PBM binding z-score (relative to random genomic background probes); higher = stronger binding; sequences stand for … in GC…GCGATTGACAGCGTAGAATGAAGG
# [1] = tested on: FXR:RXRa (NR concentration 270 nM, RXRa partner concentration 90 nM)
# Method in brief: (§1)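 Probes were double-stranded and carried 34-nt variable regions with direct-repeat seeds, single-nucleotide variants, half-site ablations and random human genomic background sequences, printed on custom Agilent 4×180K protein-binding microarrays. Arrays were incubated 1 h with ligand-free nuclear receptor dimers in PBS pH 7.4, 2% milk, 0.02% Triton X-100, 1 mM DTT, 0.2 mg/mL BSA and 0.4 mg/ml salmon testes DNA. Antibodies against each partner (one per run) detected binding, and scanned fluorescence was regression-normalized. Binding z-scores use the random background probes as reference.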
# [2] = tested on: LXRa:RXRa (NR concentration 270 nM, RXRa partner concentration 90 nM)
# Method in brief: as §1
# [3] = tested on: LXRa homodimer (NR concentration 270 nM)
# Method in brief: as §1
# [4] = tested on: LXRb:RXRa (NR concentration 270 nM, RXRa partner concentration 90 nM)
# Method in brief: as §1
# [5] = tested on: LXRb homodimer (NR concentration 270 nM)
# Method in brief: as §1
# [6] = tested on: PPARa:RXRa (NR concentration 270 nM, RXRa partner concentration 90 nM)
# Method in brief: as §1
# [7] = tested on: PPARg:RXRa (NR concentration 180 nM, RXRa partner concentration 90 nM)
# Method in brief: as §1
# [8] = tested on: PPARg:RXRa 270nM:90nM, anti-RXR (NR concentration 270 nM, RXRa partner concentration 90 nM)
# Method in brief: as §1
# [9] = tested on: PPARg:RXRa 30nM:10nM, anti-RXR (NR concentration 30 nM, RXRa partner concentration 10 nM)
# Method in brief: as §1
# [10] = tested on: PPARg:RXRa 90nM:30nM, anti-RXR (NR concentration 90 nM, RXRa partner concentration 30 nM)
# Method in brief: as §1
# [11] = tested on: PPARg:RXRa DBDmut IVT, anti-RXR (DBD mutation: RXRa K156A/R161A, NR concentration 270 nM, RXRa partner concentration 90 nM)
# Method in brief: as §1
# [12] = tested on: PPARg:RXRa IVT, anti-PPARg (NR concentration 270 nM, RXRa partner concentration 90 nM)
# Method in brief: as §1
# [13] = tested on: PPARg DBDmut:RXRa IVT, anti-PPARg (DBD mutation: PPARg1 K132A/R137A, NR concentration 270 nM, RXRa partner concentration 90 nM)
# Method in brief: as §1
# [14] = tested on: PPARg DBDmut IVT, anti-PPARg (DBD mutation: PPARg1 K132A/R137A, NR concentration 270 nM)
# Method in brief: as §1
# [15] = tested on: PPARg homodimer (NR concentration 180 nM)
# Method in brief: as §1
# [16] = tested on: PXR:RXRa (NR concentration 270 nM, RXRa partner concentration 90 nM)
# Method in brief: as §1
# [17] = tested on: PXR homodimer (NR concentration 270 nM)
# Method in brief: as §1
# [18] = tested on: RARa:RXR (NR concentration 270 nM, RXRa partner concentration 90 nM)
# Method in brief: as §1
# [19] = tested on: RARa homodimer (NR concentration 270 nM)
# Method in brief: as §1
# [20] = tested on: RARb:RXRa (NR concentration 270 nM, RXRa partner concentration 90 nM)
# Method in brief: as §1
Sequence,PBM binding z-score [1],PBM binding z-score [2],PBM binding z-score [3],PBM binding z-score [4],PBM binding z-score [5],PBM binding z-score [6],PBM binding z-score [7],PBM binding z-score [8],PBM binding z-score [9],PBM binding z-score [10],PBM binding z-score [11],PBM binding z-score [12],PBM binding z-score [13],PBM binding z-score [14],PBM binding z-score [15],PBM binding z-score [16],PBM binding z-score [17],PBM binding z-score [18],PBM binding z-score [19],PBM binding z-score [20]
CTACCAAGTTGAACAAGGTCGTTGATTACTATTC,1.16,1.41,0.853,1.91,0.134,1.73,0.0728,0.171,0.12,0.362,0.743,0.688,0.967,0.704,1.45,2.65,4.18,1.96,1.44,1.29
ACTAGCAGGCCAAGGGTCACACAAGATTAGTCCG,3.44,3.18,0.449,3.38,-0.147,4.88,8.73,6.99,6.3,7.72,1.49,4.04,-0.112,-0.266,1.49,3.56,0.101,4.6,0.267,3.76
ATCTCTAGGTAAGATTCAGTTCAGTGAAGAACGC,0.354,0.48,0.604,0.249,0.778,0.179,-0.128,0.299,0.045,0.492,0.989,0.954,0.543,0.745,0.75,0.994,1.17,0.657,1.15,0.123
TCGAGTAGGTTAGTCGGTGCATTCAGCCAACATA,-0.341,-0.428,-0.522,-0.341,-1.16,0.254,-0.329,0.678,1.05,0.958,1.78,1.93,-0.29,-0.55,0.152,0.147,-0.142,0.0978,0.0806,-0.085
TCATATAGCTAAAGGTGAAAGTCGAACGATATGA,1.12,1.09,-0.213,1.26,-0.321,2.67,2.06,3.08,3.19,3.31,1.54,1.41,0.485,1.01,0.548,0.662,0.459,1.51,0.712,1.62
CCAACTGGGGCAGAAAGGTTACCATACCATCCGG,0.267,0.782,0.0649,1.12,-0.79,2.53,2.29,2.56,0.915,2.11,3.25,3.34,0.0349,-0.823,0.624,1.1,0.0955,1.98,-0.139,2.03
CCGACTGGGGTATAAGGTTACCATAAGCCAGCCC,0.283,1.57,-0.00996,0.982,-0.761,1.69,1.79,2.38,0.774,2.06,1.17,1.24,-0.919,-1.39,0.667,0.301,-0.29,1.24,0.0701,0.726
CCGACTGGGGCAAGCTTACCATAACGCACAGCCA,-0.512,-0.683,-0.49,-0.277,-1.15,0.0607,0.938,0.116,-0.5,-0.274,3.86,2.37,-0.563,-1.13,-0.678,-0.729,-0.611,-0.807,-0.606,0.697
AATCAAAGTTCAGGACGAGGTAACGTAAAGCACG,3.75,4.39,2.25,2.03,0.58,3.2,2.07,2.19,0.724,1.26,-0.649,0.571,0.569,0.969,1.98,2.9,1.19,2.55,1.39,4.19
TAGCCTAGGCCATGCGGGCCAGTATAGTGTCGGC,-0.771,-1.17,-0.671,-1.47,-1.47,-0.776,-0.313,-1.06,-0.847,-1.18,-0.849,-0.0851,-0.949,-1.38,-1.26,-0.956,-1.02,-0.877,-1.18,0.00206
GCATATAGGTAATACAAGGTGAAAGCCCGATTGT,1.68,1.95,0.224,0.494,-0.242,1.56,1.34,1.08,0.375,0.952,4.04,3.27,1.21,0.358,0.757,0.437,-0.12,0.973,0.0827,0.234
TCATATAGGTAAAAGTGAAAGTCGAACGATATGA,0.173,0.399,-0.314,-0.0823,0.0543,1.84,3.25,4.43,4.62,4.68,3.02,2.69,1.14,1.16,0.424,0.212,0.0345,0.234,0.539,0.22
CCGACTGGGGCAGAAAGGTTCCCATACCATCCGG,-0.722,-0.705,-0.526,-0.996,-1.27,-0.271,0.412,0.198,-0.842,-0.499,1.45,0.893,-0.887,-1.78,-0.509,-0.725,-0.638,-0.53,-0.395,0.328
CGAACTAGGTCATTGACAGGACAGGGAATAGTAA,4.56,2.81,0.225,1.82,-0.158,4.65,7.57,6.18,4.13,5.76,8.02,8.21,2.18,1.03,1.49,1.43,0.107,2.22,0.195,3.69
TCATATAGGTAATACAGGTTAAAGTCGGCATCTA,1.72,2.72,2.2,1.82,0.603,2.28,1.93,2.74,4.37,3.53,4.34,3.27,1.19,1.83,1.52,1.32,0.749,1.97,1.97,0.992

# Reference: the supplement of paper PMC6555819
